This passage reports growth results from PubChem BioAssay (NCI).

Molecules are shown by their SMILES. Values joined by “and” are separate entries in the source; they are usually repeats but may differ in a detail not shown here. Identical values can stand only once. The panel holds about 83,000 compounds, 20% with a hit somewhere; the sample as a whole holds those more often.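 For each line, cells grew in 96-well plates with the test compound present at a single concentration for 48 hours.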 Values without a mark were called inactive. Active and inactive are the calls of the source. How the source made its calls: active means growth percent below 10; inactive means the rest.

Some test systems named below: NCI-H23 lung; NCI-H226 lung; NCI-H322M lung; HOP-62 NSCLC; NCI-H460 lung; HOP-92 NSCLC; NCI-H522 lung; A549/ATCC NSCLC; 786-0 renal; COLO 205 colon.
What all share (assay): NCI-60 one-dose screen, 48 h (100 = growth as untreated, 0 = no growth, -100 = all killed)
Holding throughout (conditions): 10 µM unless noted

For `ON=C1CCCCCCCC1`, the growth in the assay with NCI-H23 lung was 99.6% and 98%; with NCI-H226 lung it was 105%; in the assay with NCI-H322M lung, 96.4%; in the assay on HOP-62 NSCLC, 104%; in the assay with NCI-H460 lung it was 114% and 110%; in the assay with HOP-92 NSCLC, 105% and 102%. Besides, the growth in the assay on NCI-H522 lung is 94.1% and 92.8%; with A549/ATCC NSCLC, 103% and 110%; in the assay on 786-0 renal, 116% and 95.6%; in the assay with COLO 205 colon it was 102% and 112%.

On to `COc1ccc(C/C(C)=C(/c2ccc(OCCN3CCCCCC3)cc2)c2ccc(OC(=O)c3ccccc3)cc2)cc1`, for which the growth is 109% in the assay on NCI-H23 lung; 110% in the assay on NCI-H226 lung; 102% in the assay with NCI-H322M lung; 91.3% in the assay with HOP-62 NSCLC; 110% with NCI-H460 lung; 105% in the assay on HOP-92 NSCLC. Further, the growth was 75.6% in the assay with NCI-H522 lung, 97.5% in the assay with A549/ATCC NSCLC, 96.8% in the assay with 786-0 renal and 113% in the assay with COLO 205 colon.

As for `N#C/C(=N\Nc1ccc(Cl)cc1)C(=O)Nc1cc(-c2ccccc2)nn1-c1ccccc1`, the growth with NCI-H23 lung was 1.09% (active); with NCI-H226 lung, 51.5%; in the assay on NCI-H322M lung, 11.9%; with HOP-62 NSCLC it was 61.4%; in the assay with NCI-H460 lung, 8.34% (active); in the assay on HOP-92 NSCLC, -23.4% (active). The growth in the assay with NCI-H522 lung is 7.38% (active); in the assay with A549/ATCC NSCLC, 33.8%; with 786-0 renal it was 45.2%; in the assay on COLO 205 colon it was 65.4%.

With `Cc1oc2c(Cc3ccc(NC(=O)c4ccc(Cl)cc4)cc3)ncnc2c1C(=O)NO`, the growth with NCI-H23 lung is 97.2%; in the assay on NCI-H226 lung it was 86.4%; with NCI-H322M lung, 93.1%; in the assay on HOP-62 NSCLC it was 101%; in the assay on NCI-H460 lung, 97.3%; with HOP-92 NSCLC, 125%. The growth with NCI-H522 lung is 70.7%; with A549/ATCC NSCLC, 88.5%; in the assay with 786-0 renal, 95%; in the assay on COLO 205 colon, 107%.

In the case of `O=C1/C(=C/c2ccc(-c3ccccc3C(F)(F)F)o2)SC(=S)N1CCc1ccc(O)cc1`, the growth was 78.2% in the assay with NCI-H23 lung; 90.2% in the assay on NCI-H226 lung; 75.6% with NCI-H322M lung; 50.2% in the assay with HOP-62 NSCLC; 48.3% in the assay on NCI-H460 lung; 61% in the assay on HOP-92 NSCLC. Besides, the growth with NCI-H522 lung is -11% (active); with A549/ATCC NSCLC it was 45.7%; with 786-0 renal, 65%; in the assay on COLO 205 colon, 48.1%.

In the case of `Nc1ncc(-c2ccc3ncnc(N4CCc5ccc(Cl)cc54)c3c2)cc1C(F)(F)F`, the growth in the assay on NCI-H23 lung is 35.4%; in the assay on NCI-H226 lung, 20.5%; in the assay with NCI-H322M lung, 7.25% (active); in the assay with HOP-62 NSCLC, 17.3%; in the assay with NCI-H460 lung, 18.1%; with HOP-92 NSCLC it was -7.6% (active). The growth in the assay with NCI-H522 lung was 14.1%; in the assay on A549/ATCC NSCLC, 13.5%; with 786-0 renal it was 8.59% (active); with COLO 205 colon, 7.3% (active).

Turning to `CCCCC#Cc1c(/C=C(\CCCC)SCC)n(C)c(=O)[nH]c1=O`, the growth in the assay with NCI-H23 lung is 94.1%; in the assay on NCI-H226 lung it was 93.2%; with NCI-H322M lung it was 97.7%; with HOP-62 NSCLC, 94.8%; with NCI-H460 lung it was 93.8%; in the assay on HOP-92 NSCLC, 82.8%. Besides, the growth with NCI-H522 lung is 79.7%; in the assay on A549/ATCC NSCLC it was 83.1%; with 786-0 renal, 98.5%; with COLO 205 colon, 108%.

For the compound `COc1ccc(-c2ccc(-c3ccc(C(=N)N)cn3)s2)cc1Cl`, the growth in the assay on NCI-H23 lung is -57.5% (active); with NCI-H226 lung, 88.1%; in the assay on NCI-H322M lung it was -97.1% (active); in the assay on HOP-62 NSCLC, -50.5% (active); in the assay with NCI-H460 lung, -93% (active); in the assay with HOP-92 NSCLC, -76.8% (active). In addition, the growth in the assay on NCI-H522 lung was -44.2% (active); with A549/ATCC NSCLC, -58.2% (active); with 786-0 renal, -61.3% (active); in the assay with COLO 205 colon, -51.7% (active).

In the case of `CCCCC1=C(Br)C(=O)c2nc(C)ccc2C1=O`, the growth was 92.8% with NCI-H23 lung; 91.2% with NCI-H226 lung; 88.8% in the assay with NCI-H322M lung; 89.9% in the assay with HOP-62 NSCLC; 98.8% in the assay with NCI-H460 lung; -8.03% (active) with HOP-92 NSCLC. Also, the growth in the assay on NCI-H522 lung was 62.5%; in the assay on A549/ATCC NSCLC it was 92%; in the assay on 786-0 renal it was 95.2%; with COLO 205 colon, 37.1%.

With `COc1ccc(/C=C(\C#N)c2cc3ccccc3[nH]2)cc1`, the growth in the assay with NCI-H23 lung was 33.2%; in the assay on NCI-H226 lung, 88%; in the assay with NCI-H322M lung, 49.9%; with HOP-62 NSCLC, 33.2%; in the assay on NCI-H460 lung, 12.7%; in the assay on HOP-92 NSCLC it was 44%. Also, the growth was 6.84% (active) with NCI-H522 lung, 37.5% with A549/ATCC NSCLC, 42.1% in the assay with 786-0 renal and 9.11% (active) in the assay with COLO 205 colon.

With `CC(=O)N1N=C(c2ccc(F)cc2)CC1c1sc(N(C)Cc2ccccc2)nc1Cl` (stereo not given), the growth in the assay with NCI-H23 lung was 85.1%; in the assay with NCI-H226 lung, 102%; with NCI-H322M lung, 99.6%; in the assay on HOP-62 NSCLC, 91.7%; in the assay with NCI-H460 lung it was 106%; in the assay on HOP-92 NSCLC, 85.9%. The growth is 81.6% in the assay on NCI-H522 lung, 88.6% with A549/ATCC NSCLC, 84.9% with 786-0 renal and 98.7% with COLO 205 colon.

Take `CCOC(=O)n1cc(-c2nonc2-c2cn(C)c3ccc(OC)cc23)c2cc(F)ccc21`: the growth was 76.1% in the assay with NCI-H23 lung; 78.3% with NCI-H226 lung; 67.4% in the assay with NCI-H322M lung; 72.6% in the assay on HOP-62 NSCLC; 80.6% in the assay with NCI-H460 lung; 71.4% with HOP-92 NSCLC. The growth in the assay with NCI-H522 lung was 74.4%; in the assay with A549/ATCC NSCLC, 56.5%; in the assay with 786-0 renal it was 93.9%; in the assay with COLO 205 colon, 90.9%.
